These results are taken from PubChem BioAssay.

The subject of experiment [1] is TRPC4 beta (transient receptor potential cation channel C4), mouse. Kind of experiment: TRPC4 cation channel opening, retest – cell-based, Fluo4 calcium, HEK293 TRPC4beta/mu-opioid, duplicates, 10 µM, confirmation (AID 2426;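 active means fluorescence ratio normalized to control raised more than 50% in primary screen plus both repeat runs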). The settings on record: Fluo4 calcium fluorescence, at 10 µM; active compounds read high.
Experiment [2] has as its system transient receptor potential cation channel C4 beta (TRPC4), mouse. Kind of experiment: TRPC4 cation channel opening, second retest – cell-based, second round, Fluo4, HEK293 TRPC4beta/mu-opioid, 1 µM, confirmation (AID 2461;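 active means primary screen active and over 50% activation in each of two duplicate runs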). The settings on record: Fluo4 calcium fluorescence, at 1 µM; active compounds read high.
The subject of experiment [3] is TRPC4 (transient receptor potential cation channel C4 beta), mouse. Kind of experiment: potentiation of DAMGO EC20 TRPC4 response – cell-based, second round, Fluo-4, HEK293 TRPC4beta/mu-opioid, 1 µM, confirmation (AID 2554;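 active means primary screen hit whose fluorescence ratio, in both repeats, exceeds the weak agonist control mean by 3 SD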). The settings on record: DAMGO EC20, Fluo-4 calcium flux, at 1 µM; active compounds read high. On the technique in general: Calcium flux is commonly read through the fluorescence of an indicator in the cells.

In experiment [4] the test system is TRPC4 beta (transient receptor potential cation channel C4), mouse. The experiment can be described thus: potentiation of DAMGO EC20 TRPC4 response – cell-based, Fluo-4, HEK293 TRPC4beta/mu-opioid, confirmation (AID 2555;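 active means primary screen hit whose calcium fluorescence ratio, in both repeats, exceeds the weak agonist control mean by 3 SD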). The settings on record: DAMGO EC20, Fluo-4 calcium flux, at 10 µM; active compounds read high.
Experiment [5] concerns the target Short transient receptor potential channel 4 (Mus musculus) (UniProt Q9QUQ5). The experiment can be described thus: blockers of DAMGO-evoked TRPC4 calcium flux – cell-based, Fluo4, HEK293 TRPC4beta/mu-opioid, confirmation (AID 2636;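 active means calcium signal cut by more than 3 SD below the full-agonist control yet still positive, in both repeats and the earlier primary screen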). The settings on record: at 10 µM; active compounds read high.
For experiment [6] the target is unchanged. Kind of experiment: blockers of DAMGO-evoked TRPC4 calcium flux – cell-based, second round, Fluo4, HEK293 TRPC4beta/mu-opioid, 1 µM, confirmation (AID 2637;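 active means calcium signal ratio cut to more than 3 SD under the fully stimulated control mean yet still positive, in both repeats and the primary screen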;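 on inhibition: percent of integrated ratio relative to wells lacking test compound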). The settings on record: at 1 µM; active compounds read high.
Experiment [7] has the same target. The experiment can be described thus: calcium entry via TRPC4 opening agents – cell-based, HEK293 TRPC4/mu-opioid, Fluo-4 calcium, dose response (AID 434937).
The target is the same in experiment [8]. The experiment can be described thus: potentiation of DAMGO-evoked TRPC4 calcium signal – cell-based, HEK293 TRPC4/mu-opioid, Fluo-4 calcium, EC20 DAMGO, dose response (AID 434941;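 active means earlier screen potentiator hit that boosts the TRPC4 ion channel at some dose, with a dose response; inactive means no potentiation, no dose response, or not a prior hit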;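 further: calcium entry triggered by an EC20 dose of DAMGO at the co-expressed mu-opioid receptor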).
For experiment [9] the target is unchanged. Kind of experiment: block of DAMGO-driven TRPC4 calcium entry – cell-based, HEK293 TRPC4/mu-opioid, Fluo-4 calcium, dose response (AID 434942;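 active means primary screen inhibitor hit that blocks the TRPC4 channel at some tested dose, yielding a dose curve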).
Experiment [10] deals with Short transient receptor potential channel 6 (Mus musculus) (UniProt Q61143). Kind of experiment: TRPC6 blockade by TRPC4 inhibitor hits – cell-based, HEK293, membrane potential dye, duplicate, selectivity assay for TRPC4 inhibitor project, confirmation (AID 434948;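 active means active in primary screen and both duplicates, each dropping signal beyond three positive-control SD with fluorescence still positive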). The settings on record: HEK293 TRPC6, membrane potential dye fluorescence, at 10 µM, stimulated with maximal-effect acetylcholine; active compounds read high.
Short transient receptor potential channel 6 (Mus musculus), sequence (Q61143 whole entry, looked up): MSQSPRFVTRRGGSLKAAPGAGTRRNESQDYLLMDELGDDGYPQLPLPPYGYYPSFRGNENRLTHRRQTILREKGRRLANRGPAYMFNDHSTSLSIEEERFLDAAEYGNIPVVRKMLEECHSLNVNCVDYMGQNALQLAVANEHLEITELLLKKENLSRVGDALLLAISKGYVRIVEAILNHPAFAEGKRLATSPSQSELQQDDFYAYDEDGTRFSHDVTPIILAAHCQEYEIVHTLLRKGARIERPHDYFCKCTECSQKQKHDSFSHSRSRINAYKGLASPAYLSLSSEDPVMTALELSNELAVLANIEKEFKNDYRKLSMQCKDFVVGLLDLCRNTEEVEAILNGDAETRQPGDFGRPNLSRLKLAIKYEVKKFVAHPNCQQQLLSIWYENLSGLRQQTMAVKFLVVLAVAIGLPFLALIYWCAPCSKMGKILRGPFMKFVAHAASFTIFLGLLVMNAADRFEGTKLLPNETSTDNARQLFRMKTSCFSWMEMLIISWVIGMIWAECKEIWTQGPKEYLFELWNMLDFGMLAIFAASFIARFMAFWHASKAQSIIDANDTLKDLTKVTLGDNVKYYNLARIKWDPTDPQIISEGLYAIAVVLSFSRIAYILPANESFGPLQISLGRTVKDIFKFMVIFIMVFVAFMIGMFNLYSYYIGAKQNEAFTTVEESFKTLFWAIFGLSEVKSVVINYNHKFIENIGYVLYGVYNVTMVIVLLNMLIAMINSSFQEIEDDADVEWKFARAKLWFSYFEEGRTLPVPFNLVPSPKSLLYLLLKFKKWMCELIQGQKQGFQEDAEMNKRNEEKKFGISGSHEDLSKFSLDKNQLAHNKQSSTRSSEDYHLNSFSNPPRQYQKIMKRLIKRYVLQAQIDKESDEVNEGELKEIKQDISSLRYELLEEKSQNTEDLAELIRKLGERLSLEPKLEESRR

Experiment [11] has the same target. Kind of experiment: TRPC6 opening by TRPC4 activator hits – cell-based, HEK293, membrane potential dye, duplicate, selectivity assay for TRPC4 activator project, confirmation (AID 434950;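 active means membrane potential signal rise above negative control mean plus 3 SD in both duplicates, also active in the earlier TRPC4 screen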;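 on activation: 0% = buffer only wells and 100% = acetylcholine maximal-effect wells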). The settings on record: HEK293 TRPC6, membrane potential fluorescence, at 10 µM; activation: active compounds read high; outcome: activation.
Experiment [12] shares this target. Kind of experiment: positive modulators of mouse TRPC6 channel – HEK293 cells, membrane potential dye, duplicate, selectivity assay for TRPC4 potentiator project, confirmation (AID 434952;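 active means compound raising the membrane signal above positive-control mean plus 3 SD in both repeats, and a primary screen hit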). The settings on record: HEK293 TRPC6, membrane potential dye fluorescence, at 10 µM, maximal acetylcholine added after compound; active compounds read high.
Experiment [13] addresses Short transient receptor potential channel 4 (Mus musculus) (UniProt Q9QUQ5). The experiment can be described thus: calcium flux activators in TRPC4/5HT1a cells, counter-screen for TRPC4 activator project, cell-based, second counter screen, HEK293 TRPC4/5HT1a, Fluo-4 (AID 434977;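 active means calcium signal rise above buffer-control mean plus 5 SD in both duplicates, and also a hit in the primary screen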). The settings on record: Fluo-4 calcium flux, at 10 µM; active compounds read high.
Experiment [14] in a line: serotonin-gated TRPC4 signal block – cell-based, second counter screen, HEK293 TRPC4/5HT1a, Fluo-4, counter-screen for TRPC4 inhibitor project, confirmation (AID 434978;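 active means primary screen active whose calcium signal fell more than 3 SD beyond the full-serotonin control mean in both duplicate plates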;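 further: serotonin given first at submaximal then at maximal dose after compound preincubation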). The settings on record: Fluo-4 calcium flux, at 10 µM, serotonin added to trigger calcium flux; active compounds read high.
Experiment [15] concerns TRPC4 (mouse), co-expressed with 5HT1a in HEK293. The experiment can be described thus: enhancement of serotonin-evoked TRPC4 response – cell-based, second counter screen, HEK293 TRPC4/5HT1a, Fluo-4, counter-screen for TRPC4 potentiator project, confirmation (AID 434979;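 active means signal rise over 3 SD above mean of control wells given weak agonist, in both repeats and first screen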). The settings on record: Fluo-4 calcium flux, at 10 µM, serotonin added at its EC20 dose; active compounds read high.

A short description of experiment [16]: nonspecific calcium rise without TRPC4 – cell-based, HEK293 mu-opioid receptor line, counter-screen for TRPC4 activator project, confirmation (AID 449723;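 active means hit in primary screen, with calcium signal over 5 SD above buffer well mean in both duplicates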;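 further: counter screen cells carry the mu-opioid receptor alone and lack TRPC4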). The settings on record: HEK293 mu-opioid cells, Fluo-4 calcium fluorescence, at 10 µM; active compounds read high. (Counterscreens check selectivity or assay interference.)
The nature of experiment [17]: nonspecific potentiation of DAMGO calcium response – cell-based, HEK293 mu-opioid receptor line, counter-screen for TRPC4 allosteric potentiator project, confirmation (AID 449724;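 active means calcium signal rise more than 3 SD above the low-dose agonist control mean, in both duplicate plates and the primary screen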;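 further: HEK293 cells carrying mu-opioid receptor only with no TRPC4 channel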). The settings on record: HEK293 mu-opioid receptor cells, Fluo-4 calcium flux, at 10 µM, compound added before EC20 DAMGO stimulus; active compounds read high.

For part of these data: Entries with a potency or affinity are not part of this list. Activity calls are given as the source filed them.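 How the source made its calls, unless noted: active means primary screen activator hit with a dose response curve and TRPC4 channel activation at any tested dose; inactive means no activation, no dose response, or not a primary hit.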

Short transient receptor potential channel 4 (Mus musculus), sequence (Q9QUQ5 whole entry, looked up): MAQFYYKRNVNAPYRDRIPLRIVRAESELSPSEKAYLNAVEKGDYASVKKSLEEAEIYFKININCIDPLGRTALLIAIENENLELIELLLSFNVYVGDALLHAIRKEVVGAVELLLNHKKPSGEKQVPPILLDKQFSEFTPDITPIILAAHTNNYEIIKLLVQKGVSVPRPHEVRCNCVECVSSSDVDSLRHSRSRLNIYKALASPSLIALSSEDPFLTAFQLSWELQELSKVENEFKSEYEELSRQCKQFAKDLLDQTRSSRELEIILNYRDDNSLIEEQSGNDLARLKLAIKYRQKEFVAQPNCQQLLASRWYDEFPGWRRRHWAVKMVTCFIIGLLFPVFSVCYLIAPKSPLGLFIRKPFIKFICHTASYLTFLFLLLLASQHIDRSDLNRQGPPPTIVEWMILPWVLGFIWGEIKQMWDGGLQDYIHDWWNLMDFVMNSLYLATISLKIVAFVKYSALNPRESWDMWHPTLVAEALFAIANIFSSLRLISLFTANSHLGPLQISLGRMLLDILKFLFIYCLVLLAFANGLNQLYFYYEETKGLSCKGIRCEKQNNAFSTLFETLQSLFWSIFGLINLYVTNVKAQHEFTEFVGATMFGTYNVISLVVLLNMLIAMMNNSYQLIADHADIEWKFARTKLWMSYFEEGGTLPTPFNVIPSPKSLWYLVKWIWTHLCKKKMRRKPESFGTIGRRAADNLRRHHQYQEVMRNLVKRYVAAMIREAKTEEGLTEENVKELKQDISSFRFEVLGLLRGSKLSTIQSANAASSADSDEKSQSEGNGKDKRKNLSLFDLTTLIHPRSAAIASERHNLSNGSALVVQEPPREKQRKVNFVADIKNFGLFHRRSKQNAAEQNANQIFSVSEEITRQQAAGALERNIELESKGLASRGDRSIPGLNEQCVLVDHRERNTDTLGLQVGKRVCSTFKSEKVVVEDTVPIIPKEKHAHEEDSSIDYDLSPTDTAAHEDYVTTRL

`Cc1ccc(NC(=O)c2cc(N3C(=O)C=CC3=O)ccc2N2CCOCC2)cc1Cl`: the outcome in experiment [1], in experiment [2], in experiment [3], in experiment [4], in experiment [5] and in [6] was inactive. Besides, the outcome in experiment [7], in [8], in experiment [9], in experiment [10], in [11] and in [12] was inactive. Also, the outcome in [13], in experiment [14], in experiment [15], in experiment [16] and in experiment [17] was inactive.
As for `O=C(Nc1cnn(C23CC4CC(CC(C4)C2)C3)c1)c1cnn2cccnc12`, the result in experiment [1], in [2], in experiment [5], in [6], in experiment [7] and in experiment [8] was inactive. The result in experiment [9], in experiment [10], in [11], in [12], in experiment [13] and in experiment [14] was inactive. In addition, the result in experiment [16] and in [17] was inactive. Besides, the potentiation in experiment [3] was 27% (active); in [4], 61% (active); in [15] it was 71.9% (active).
As for `COc1ccc(C2C(O)C(c3c[nH]c4ccccc34)=NN2C(=O)CCl)cc1` (stereo not given), the result in experiment [1], in experiment [2], in experiment [3], in experiment [5], in [6] and in [7] was inactive. Further, the outcome in [8], in experiment [9], in experiment [10], in experiment [11], in experiment [12] and in experiment [13] was inactive. The result in experiment [14], in experiment [16] and in experiment [17] was inactive. Also, the values for the potentiation in experiment [4] and in [15] were 36% (active) and 28.9% (active), respectively.
With `Cc1ccc(C)c(N(CC(=O)NC2CCCC2)C(=O)c2csnn2)c1`, the outcome in experiment [1], in experiment [2], in [3], in experiment [4], in [5] and in experiment [6] was inactive. Further, the result in experiment [7], in experiment [8], in experiment [9], in [10], in experiment [12] and in experiment [13] was inactive. Also, the result in experiment [14], in experiment [15], in [16] and in experiment [17] was inactive. Moreover, the activation in experiment [11] was 30% (active).
Regarding `Cc1cc(N2CCOCC2)nc(NCc2ccccc2)n1`, the result in experiment [1], in experiment [2], in experiment [3], in experiment [4], in experiment [5] and in [6] was inactive. Further, the result in [7], in experiment [8], in experiment [9], in [10], in experiment [11] and in [12] was inactive. In addition, the outcome in experiment [13], in experiment [14], in [15], in [16] and in [17] was inactive.
`c1ccc2c(c1)[nH]c1c(N3CCCC3)ncnc12`: the outcome in experiment [1], in experiment [2], in experiment [3], in experiment [4], in [5] and in experiment [6] was inactive. In addition, the outcome in [7], in [8], in [9], in [10], in [11] and in experiment [12] was inactive. Also, the outcome in experiment [13], in experiment [14], in [15], in [16] and in experiment [17] was inactive.
One may read the inhibition as the change of the read-out against control, counted positive when it falls. Consider `C=CCNC(=S)N/N=C/c1ccc(C(C)(C)C)cc1`, for which the outcome in [1], in experiment [2], in [3], in experiment [4], in experiment [7] and in experiment [8] was inactive. For the same compound, the result in experiment [9], in [10], in [11], in [12], in experiment [13] and in experiment [14] was inactive. Further, the outcome in experiment [15], in experiment [16] and in experiment [17] was inactive. In addition, the inhibition is 79% (active) in [5] and 41% (active) in experiment [6].
Take `CC(=O)Nc1nc(-c2ccc3c(c2)CCN3C(=O)C2CC2)c(C)s1`: the outcome in [1], in experiment [2], in [3], in [4], in [5] and in [6] was inactive. For the same compound, the result in experiment [7], in experiment [8], in experiment [9], in experiment [10], in experiment [11] and in [12] was inactive. For the same compound, the outcome in experiment [13], in experiment [14], in [15], in [16] and in experiment [17] was inactive.
As to `CCCCN1CCc2c1nc1ccc(Br)cc1c2N`, the result in experiment [1], in [2], in experiment [3], in [4], in [5] and in [6] was inactive. The result in experiment [7], in experiment [8], in experiment [9], in experiment [10], in [11] and in [12] was inactive. The result in [13], in experiment [14], in experiment [15], in experiment [16] and in experiment [17] was inactive.
For `Cc1ccc(Cl)c(OCCN2CCCC(C)C2)c1` (stereo not given), the outcome in [1], in experiment [2], in experiment [4], in experiment [5], in experiment [6] and in experiment [7] was inactive. The outcome in experiment [8], in experiment [9], in experiment [10], in [11], in [12] and in [13] was inactive. For the same compound, the outcome in experiment [14], in [16] and in experiment [17] was inactive. Further, the potentiation in experiment [3] is 25% (active); in experiment [15], 7.06% (active).
For the compound `Cc1cc(S(=O)(=O)NC2CCN(Cc3ccccc3)CC2)c(C)cc1Cl`, the outcome in [1], in experiment [2], in experiment [3], in experiment [4], in [5] and in experiment [6] was inactive. Moreover, the outcome in [7], in [8], in experiment [9], in experiment [10], in [11] and in experiment [12] was inactive. The result in [13], in experiment [14], in experiment [16] and in [17] was inactive. Besides, the potentiation in [15] was 23.1% (active).
Turning to `CC(=O)Oc1c(C)cc(O)c2ccccc12`, the outcome in experiment [1], in [2], in [3], in experiment [4], in [5] and in [6] was inactive. Moreover, the result in [7], in [8], in experiment [9], in [10], in experiment [11] and in [12] was inactive. Moreover, the outcome in experiment [13], in experiment [14], in experiment [15], in experiment [16] and in [17] was inactive.
Consider `CC[n+]1c(/C=C/c2ccc(OC(C)=O)c(OC)c2)ccc2ccccc21`, for which the outcome in experiment [1], in experiment [2], in [3], in experiment [4], in experiment [5] and in experiment [6] was inactive. In addition, the result in experiment [7], in experiment [8], in experiment [9], in experiment [10], in experiment [11] and in [12] was inactive. Besides, the outcome in experiment [13], in [14], in experiment [15], in experiment [16] and in experiment [17] was inactive.
Consider `COc1cccc(N(C(=O)c2snc(C(N)=O)c2N)C(C(=O)NCC2CCCO2)c2ccc3ncccc3c2)c1` (stereo not given), for which the outcome in experiment [1], in experiment [2], in [3], in experiment [4], in experiment [6] and in [7] was inactive. The outcome in experiment [8], in experiment [9], in experiment [10], in experiment [11], in [12] and in experiment [13] was inactive. Also, the result in experiment [14], in experiment [15], in experiment [16] and in experiment [17] was inactive. The inhibition in experiment [5] is 76% (active).
Take `O=C(/C=C/c1ccccc1Cl)N(c1ccccn1)C1CCCCC1`: the outcome in [1], in experiment [2], in [3], in experiment [4], in experiment [5] and in [6] was inactive. For the same compound, the outcome in experiment [7], in experiment [8], in experiment [9], in experiment [10], in experiment [11] and in [12] was inactive. Further, the result in experiment [13], in experiment [14], in experiment [15], in experiment [16] and in experiment [17] was inactive.
